The text below walks through data of PubChem BioAssay (NCI).

Each structure is given as a SMILES string. Compounds without any hit were thinned out: in the full panel of roughly 83,000, 20% have a hit.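 Step 1: grow cells in 96-well plates. Step 2: add test compound at a single concentration. Step 3: incubate 48 h. Step 4: record percent growth.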 Values without a mark were called inactive. Calls of active or inactive are those of the source. The calls were made as follows: active = growth percent below 10; inactive = the rest.

What all share (experiment): NCI-60 one-dose screen, 48 h (100 = growth as untreated, 0 = no growth, -100 = all killed)
Common to all, as to conditions: 10 µM unless noted

Assay [1] has as its system HCT-15 colon.
In assay [2] the test system is SNB-75 CNS.
For assay [3], the system named is SNB-19 CNS.
Assay [4] relates to U251 CNS.
Assay [5] has as its system PC-3 prostate.
Assay [6] relates to SK-MEL-5 melanoma.
The test system of assay [7] is UACC-62 melanoma.
Assay [8] relates to LOX IMVI melanoma.
For assay [9], the system named is SK-MEL-28 melanoma.

`O=C(Nc1ncc(Cc2ccccc2)s1)c1cc(-c2ccccc2)nc2ccccc12`: the growth in assay [1] is 94.7%; in [2] it was 92.6%; in assay [3], 98.1%; in assay [4], 98.2%; in [5], 94.8%; in assay [6], 98.8%. Besides, the growth in assay [7] is 89.8%; in assay [8] it was 86.7%; in assay [9], 105%.
As to `O=C(CSc1nnc(-c2ccc(Cl)c(Cl)c2)n1-c1ccccc1)Nc1ccc(C(=O)/C=C/c2ccc(Cl)cc2)cc1`, the growth in [1] was 92.3%; in assay [2], 69.9%; in assay [3] it was 94.1%; in assay [4] it was 84%; in assay [5], 62.5%; in assay [6] it was 93.1%. For the same compound, the growth in [7] was 76.7%; in [8] it was 97.5%; in assay [9] it was 104%.
For `Oc1cccc(-c2nc(-c3n[nH]c(=S)n3-c3ccccc3)cc3c2[nH]c2ccccc23)c1`, the growth was 20.3% in assay [1]; -11.5% (active) in [2]; 24.2% in assay [3]; 14% in assay [4]; 30% in [5]; 9.76% (active) in [6]. For the same compound, the values for the growth in assay [7], in [8] and in assay [9] were 32%, 8.16% (active) and 31.4%, respectively.
As to `Cc1ccc(-c2nnc(SCc3nc(N)nc(Nc4ccccc4F)n3)n2-c2ccccc2)cc1`, the growth in [1] was 91.3%; in assay [2], 102%; in assay [3] it was 91.8%; in assay [4], 92.8%; in [5], 87.7%; in assay [6] it was 91.5%. For the same compound, the growth was 86% in assay [7], 100% in [8] and 97.5% in [9].
In the case of `O=C1/C(=C/c2ccc(-c3ccc(Cl)cc3)o2)SC(=S)N1CCc1ccc(O)cc1`, the growth in assay [1] was 67.5%; in assay [2], 25.8%; in assay [3], 87.2%; in assay [4] it was 22.2%; in assay [5], 53.2%; in assay [6], 94.5%. Besides, the growth in assay [7] is 50.5%; in assay [8], 75.1%; in assay [9], 93.6%.
`CN1C(=O)N(C)C2C1NN=c1s/c(=C\c3ccc(F)cc3)c(=O)n12` (stereo not given): the growth in assay [1] is 27.3%; in [2] it was -7.45% (active); in assay [3] it was 34.8%; in [4], 26.8%; in assay [5] it was 34.8%; in assay [6], 31.7%. The growth in assay [7] was 26.7%; in assay [8], 36.1%.
As for `O=C(COc1ccc(/C=C2\Oc3ccccc3C2=O)cc1)Nc1nccs1`, the growth was 104% in assay [1]; 51.3% in [2]; 102% in assay [3]; 90.9% in assay [4]; 78.7% in [5]; 105% in assay [6]. For the same compound, the growth in assay [7] was 90.6%; in assay [8], 85.1%; in assay [9] it was 129%.
For the compound `Cc1ccc(NC(=O)c2ccc(Nc3ncnc4c3cnn4-c3cccc(F)c3)cc2)cc1`, the growth is 100% in [1]; 93.5% in assay [2]; 94.2% in assay [3]; 102% in assay [4]; 100% in assay [5]; 99.8% in assay [6]. Further, the growth in [7] was 90.7%; in assay [8], 92.8%; in assay [9], 106%.
Regarding `COc1cc(NC(=O)c2cncnc2Nc2ccc3c(ccn3Cc3cccc(F)c3)c2)cc(OC)c1`, the growth was 33.7% in assay [1]; 8.48% (active) in assay [2]; 74.7% in assay [3]; 41.1% in [4]; 43.5% in [5]; 59.7% in [6]. For the same compound, the growth is 55% in assay [7], 40.3% in [8] and 59.6% in [9].
As to `Nc1ncnc2c1N=C(c1ccc([N+](=O)[O-])cc1)CC(c1ccc3c(c1)OCO3)N2` (stereo not given), the growth in assay [1] is 103%; in assay [2] it was 69.1%; in assay [3] it was 83.6%; in assay [4], 89%; in [5], 72.6%; in assay [6], 80.2%. Besides, the growth is 77.9% in assay [7], 85.3% in assay [8] and 108% in assay [9].
Regarding `CN1CCN(CCCNC(=O)c2c3c(n4ccccc24)C(=O)c2ncccc2C3=O)CC1`, the growth was 4.07% (active) in [1]; -4.64% (active) in assay [2]; -4.84% (active) in assay [3]; -15.7% (active) in assay [4]; -1.89% (active) in [5]; -96% (active) in assay [6]. In addition, the growth in assay [7] is -23.7% (active); in assay [8], -31.7% (active); in [9], 61.5%.
Turning to `CCOc1ccccc1NC(=O)CCC(=O)OC`, the growth in [1] was 105%; in assay [2], 75.7%; in [3] it was 111%; in assay [4], 105%; in assay [5], 93.5%; in [6] it was 99.7%. The results for the growth in assay [7], in [8] and in [9] were 106%, 102% and 101%, respectively.
Turning to `CCOC(=O)C1=C(c2ccccc2)N=C2N(c3ccccc3)N=C(C(C)=O)N2C1c1ccc(Br)cc1` (stereo not given), the growth is 92.2% in [1]; 85.8% in assay [2]; 88.7% in assay [3]; 98% in assay [4]; 77.6% in [5]; 94% in [6]. For the same compound, the growth in assay [7] was 72.4%; in assay [8] it was 95.4%.
In the case of `Cc1ccc2c(c1)CC(O)CC1C(=O)N(CCO)CC(=O)N21` (stereo not given), the growth is 106% in assay [1]; 83% in assay [2]; 102% in [3]; 95.4% in assay [4]; 96.8% in assay [5]; 104% in [6]. Further, the growth in assay [7] was 97.3%; in assay [8] it was 96.2%; in assay [9], 102%.
With `COc1cc2c(cc1OC)CC[N+](CCC[N+](C)(C)C)=C2`, the growth in assay [1] was 101%; in [2], 80.2%; in assay [3] it was 110%; in [4], 98.9%; in assay [5], 83.9%; in assay [6] it was 104%. Further, the growth was 110% in [7], 99.3% in assay [8] and 98.7% in assay [9].
For the compound `CC1=NC(=S)NC(c2ccccc2)/C1=C1/CC(c2ccccc2O)NN1` (stereo not given), the growth in assay [1] is 97.3%; in assay [2] it was 80.7%; in assay [3], 94.2%; in assay [4], 103%; in assay [5], 95%; in assay [6], 102%. Also, the values for the growth in [7], in assay [8] and in assay [9] were 97.8%, 101% and 104%, respectively.
Consider `Cc1cc(C(=O)Nc2cc(Nc3ncccc3-c3ncnc4nc[nH]c34)ccc2F)cc(C(C)(C)C#N)c1`, for which the growth in assay [1] is 42.7%; in assay [2], 79.5%; in assay [3] it was 61.8%; in assay [4], 51.1%; in assay [5], 57.8%; in [6] it was 27.1%. The growth in assay [7] is 3.75% (active); in assay [8], -9.5% (active); in assay [9] it was 10.9%.
In the case of `c1ccc(-c2cn3nc(-c4c[nH]c5ccccc45)sc3n2)cc1`, the growth in assay [1] was 56.2%; in assay [2], 54.1%; in assay [3], 87.6%; in [4] it was 92.4%; in assay [5] it was 76.8%; in [6] it was 74.2%. For the same compound, the growth in assay [7] was 71%; in assay [8], 86%; in assay [9], 86.8%.
